Measurements reported in paper PMC12529666, “Dysregulation of AGO2-miRNA dynamics underlies the AGO2-associated Lessel–Kreienkamp syndrome”.
Residue numbers refer to the chain shown, from its start.

B1: GTGCTTTG (ssRNA)
RNA 1: GAGUUCUACAGUCCGACGAUCCCAACGUGCUUUGCACCUGGAAUUCUCGGGUGCCAA
RNA 2: UGGAGUGUGACAAUGGUGUUUG
DNA 1: GATCGTCGGACTGTAGAACTC
DNA 2: TTGGCACCCGAGAATTCCA
modifications: constant regions annealed to DNA blockers; guide miR-122 5' phosphate
B2: GCATTTTA (ssRNA)
RNA 1: B1 RNA 1 with U28C, G29A, C30U, G34A
RNA 2: UGGAGUGUGACAAUGGUGUUUG
DNA 1: GATCGTCGGACTGTAGAACTC
DNA 2: TTGGCACCCGAGAATTCCA
modifications: constant regions annealed to DNA blockers; guide miR-122 5' phosphate
B3: GTATTTTA (ssRNA)
RNA 1: B1 RNA 1 with G29A, C30U, G34A
RNA 2: UGGAGUGUGACAAUGGUGUUUG
DNA 1: GATCGTCGGACTGTAGAACTC
DNA 2: TTGGCACCCGAGAATTCCA
modifications: constant regions annealed to DNA blockers; guide miR-122 5' phosphate
B4: GCGTTCTA (ssRNA)
RNA 1: B1 RNA 1 with U28C, C30U, U32C, G34A
RNA 2: UGGAGUGUGACAAUGGUGUUUG
DNA 1: GATCGTCGGACTGTAGAACTC
DNA 2: TTGGCACCCGAGAATTCCA
modifications: constant regions annealed to DNA blockers; guide miR-122 5' phosphate
B5: GTATTCTA (ssRNA)
RNA 1: B1 RNA 1 with G29A, C30U, U32C, G34A
RNA 2: UGGAGUGUGACAAUGGUGUUUG
DNA 1: GATCGTCGGACTGTAGAACTC
DNA 2: TTGGCACCCGAGAATTCCA
modifications: constant regions annealed to DNA blockers; guide miR-122 5' phosphate
B6: ATGCTTTA (ssRNA)
RNA 1: B1 RNA 1 with G27A, G34A
RNA 2: UGGAGUGUGACAAUGGUGUUUG
DNA 1: GATCGTCGGACTGTAGAACTC
DNA 2: TTGGCACCCGAGAATTCCA
modifications: constant regions annealed to DNA blockers; guide miR-122 5' phosphate
B7: GCGCCCTG (ssRNA)
RNA 1: B1 RNA 1 with U28C, U31C, U32C
RNA 2: UGGAGUGUGACAAUGGUGUUUG
DNA 1: GATCGTCGGACTGTAGAACTC
DNA 2: TTGGCACCCGAGAATTCCA
modifications: constant regions annealed to DNA blockers; guide miR-122 5' phosphate
B8: GCGCTTTA (ssRNA)
RNA 1: B1 RNA 1 with U28C, G34A
RNA 2: UGGAGUGUGACAAUGGUGUUUG
DNA 1: GATCGTCGGACTGTAGAACTC
DNA 2: TTGGCACCCGAGAATTCCA
modifications: constant regions annealed to DNA blockers; guide miR-122 5' phosphate
B9: ACACCCTG (ssRNA)
RNA 1: B1 RNA 1 with G27A, U28C, G29A, U31C, U32C
RNA 2: UGGAGUGUGACAAUGGUGUUUG
DNA 1: GATCGTCGGACTGTAGAACTC
DNA 2: TTGGCACCCGAGAATTCCA
modifications: constant regions annealed to DNA blockers; guide miR-122 5' phosphate
B10: GTGTTCCA (ssRNA)
RNA 1: B1 RNA 1 with C30U, U32C, U33C, G34A
RNA 2: UGGAGUGUGACAAUGGUGUUUG
DNA 1: GATCGTCGGACTGTAGAACTC
DNA 2: TTGGCACCCGAGAATTCCA
modifications: constant regions annealed to DNA blockers; guide miR-122 5' phosphate
B11: GTGCTTCA (ssRNA)
RNA 1: B1 RNA 1 with U33C, G34A
RNA 2: UGGAGUGUGACAAUGGUGUUUG
DNA 1: GATCGTCGGACTGTAGAACTC
DNA 2: TTGGCACCCGAGAATTCCA
modifications: constant regions annealed to DNA blockers; guide miR-122 5' phosphate

Each binder was assayed against AGO2 L192P (Homo sapiens, UniProt Q9UKV8 1-859, L192P;S387D;S824A;S828D;S831D;S834A) (assay: RNA Bind-n-Seq (nitrocellulose filter binding and sequencing); miR-122 guide loaded in AGO2; 60 min incubation; 30 mM Tris pH 8.0, 100 mM potassium acetate, 2 mM magnesium acetate, 0.5 mM TCEP, 0.005% NP-40, 0.01 mg/ml yeast tRNA; 3 nM AGO2-miR-122, 100 nM RNA library; 60; high values mean tight binding). Details: protein: recombinant; tags: His6 (N-terminal, pFastBac HTA).
Chain of AGO2 L192P (Q9UKV8 whole entry L192P/S387D/S824A/S828D/S831D/S834A): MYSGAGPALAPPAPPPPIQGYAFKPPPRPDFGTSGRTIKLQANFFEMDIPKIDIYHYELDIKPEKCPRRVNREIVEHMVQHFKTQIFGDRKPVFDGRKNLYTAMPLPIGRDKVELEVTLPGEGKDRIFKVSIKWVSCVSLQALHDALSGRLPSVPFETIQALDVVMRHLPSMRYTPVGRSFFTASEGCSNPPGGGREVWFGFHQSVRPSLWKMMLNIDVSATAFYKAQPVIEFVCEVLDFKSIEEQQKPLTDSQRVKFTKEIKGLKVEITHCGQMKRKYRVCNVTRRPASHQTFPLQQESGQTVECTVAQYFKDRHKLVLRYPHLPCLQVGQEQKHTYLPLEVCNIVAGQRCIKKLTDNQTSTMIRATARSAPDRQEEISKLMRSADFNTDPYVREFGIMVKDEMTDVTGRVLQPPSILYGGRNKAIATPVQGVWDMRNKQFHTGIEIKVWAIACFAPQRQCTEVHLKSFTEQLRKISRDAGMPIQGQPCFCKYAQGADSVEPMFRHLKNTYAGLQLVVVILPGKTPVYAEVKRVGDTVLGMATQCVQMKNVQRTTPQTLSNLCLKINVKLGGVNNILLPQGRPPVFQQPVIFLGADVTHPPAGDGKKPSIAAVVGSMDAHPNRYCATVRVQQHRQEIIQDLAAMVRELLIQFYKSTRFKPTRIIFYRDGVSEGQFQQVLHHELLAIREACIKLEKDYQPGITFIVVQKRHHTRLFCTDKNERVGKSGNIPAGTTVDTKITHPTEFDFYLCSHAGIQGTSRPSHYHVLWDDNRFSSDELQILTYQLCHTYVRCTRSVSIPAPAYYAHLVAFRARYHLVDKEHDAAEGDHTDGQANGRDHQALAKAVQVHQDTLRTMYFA
Procedure, shortened: (§1)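 His-tagged AGO2 was expressed in Sf9 insect cells by baculovirus, loaded with a synthetic guide RNA, and purified by Ni-NTA and a biotinylated capture oligo. Bound RNA was extracted, reverse-transcribed, barcode-amplified and Illumina-sequenced. Fold enrichment is each sequence's read fraction divided by its input-library read fraction.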
For B1, the binding signal was 0.45 fold enrichment over input. For B2, the binding signal was 0.476 fold enrichment over input. B3 was tested, and the binding signal was 0.481 fold enrichment over input. With B4 the binding signal was 0.449 fold enrichment over input. B5 was tested, and the binding signal was 0.434 fold enrichment over input. For B6, the binding signal was 0.487 fold enrichment over input. With B7 the binding signal was 0.424 fold enrichment over input. B8 was tested, and the binding signal was 0.493 fold enrichment over input. B9 was tested, and the binding signal was 0.472 fold enrichment over input. B10 was tested, and the binding signal was 0.444 fold enrichment over input. For B11, the binding signal was 0.507 fold enrichment over input.

Each binder was assayed against AGO2 A367P (Homo sapiens, UniProt Q9UKV8 1-859, A367P;S387D;S824A;S828D;S831D;S834A) in the same assay as above. Details: protein: recombinant; tags: His6 (N-terminal, pFastBac HTA).
Chain of AGO2 A367P (Q9UKV8 whole entry A367P/S387D/S824A/S828D/S831D/S834A): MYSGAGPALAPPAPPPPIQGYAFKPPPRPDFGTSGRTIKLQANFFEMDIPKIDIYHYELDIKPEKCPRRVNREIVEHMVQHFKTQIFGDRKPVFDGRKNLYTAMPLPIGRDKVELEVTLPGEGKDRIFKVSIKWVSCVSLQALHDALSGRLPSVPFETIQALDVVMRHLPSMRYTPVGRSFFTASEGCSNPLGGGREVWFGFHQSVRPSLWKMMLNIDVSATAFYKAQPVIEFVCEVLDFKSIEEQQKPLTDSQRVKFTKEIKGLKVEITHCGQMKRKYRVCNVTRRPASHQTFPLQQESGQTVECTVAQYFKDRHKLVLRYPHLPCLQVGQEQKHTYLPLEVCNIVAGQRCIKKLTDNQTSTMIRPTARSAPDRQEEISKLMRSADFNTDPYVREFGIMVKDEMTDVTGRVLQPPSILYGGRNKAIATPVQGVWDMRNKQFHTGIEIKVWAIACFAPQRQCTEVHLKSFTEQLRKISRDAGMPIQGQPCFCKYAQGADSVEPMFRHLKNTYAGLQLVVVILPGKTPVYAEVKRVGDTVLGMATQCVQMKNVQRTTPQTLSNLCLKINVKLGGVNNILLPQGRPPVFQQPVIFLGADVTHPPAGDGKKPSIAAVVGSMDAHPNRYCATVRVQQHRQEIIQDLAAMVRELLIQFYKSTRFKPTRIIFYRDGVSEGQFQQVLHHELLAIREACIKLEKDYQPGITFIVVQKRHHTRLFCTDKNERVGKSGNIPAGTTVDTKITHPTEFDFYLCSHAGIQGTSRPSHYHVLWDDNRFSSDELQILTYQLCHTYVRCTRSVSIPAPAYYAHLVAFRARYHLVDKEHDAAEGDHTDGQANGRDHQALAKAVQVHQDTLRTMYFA
Procedure, shortened: as §1
For B1, the binding signal was 0.177 fold enrichment over input. B2 was tested, and the binding signal was 0.18 fold enrichment over input. With B3 the binding signal was 0.166 fold enrichment over input. B4 was tested, and the binding signal was 0.169 fold enrichment over input. For B5, the binding signal was 0.164 fold enrichment over input. For B6, the binding signal was 0.175 fold enrichment over input. For B7, the binding signal was 0.172 fold enrichment over input. For B8, the binding signal was 0.201 fold enrichment over input. In the case of B9, the binding signal is reported as 0.217 fold enrichment over input. For B10, the binding signal was 0.197 fold enrichment over input. With B11 the binding signal was 0.218 fold enrichment over input.

What follows are binders tested against AGO2 T357M (Homo sapiens, UniProt Q9UKV8 1-859, T357M;S387D;S824A;S828D;S831D;S834A) in the same assay as above. Details: protein: recombinant; tags: His6 (N-terminal, pFastBac HTA).
Chain of AGO2 T357M (Q9UKV8 whole entry T357M/S387D/S824A/S828D/S831D/S834A): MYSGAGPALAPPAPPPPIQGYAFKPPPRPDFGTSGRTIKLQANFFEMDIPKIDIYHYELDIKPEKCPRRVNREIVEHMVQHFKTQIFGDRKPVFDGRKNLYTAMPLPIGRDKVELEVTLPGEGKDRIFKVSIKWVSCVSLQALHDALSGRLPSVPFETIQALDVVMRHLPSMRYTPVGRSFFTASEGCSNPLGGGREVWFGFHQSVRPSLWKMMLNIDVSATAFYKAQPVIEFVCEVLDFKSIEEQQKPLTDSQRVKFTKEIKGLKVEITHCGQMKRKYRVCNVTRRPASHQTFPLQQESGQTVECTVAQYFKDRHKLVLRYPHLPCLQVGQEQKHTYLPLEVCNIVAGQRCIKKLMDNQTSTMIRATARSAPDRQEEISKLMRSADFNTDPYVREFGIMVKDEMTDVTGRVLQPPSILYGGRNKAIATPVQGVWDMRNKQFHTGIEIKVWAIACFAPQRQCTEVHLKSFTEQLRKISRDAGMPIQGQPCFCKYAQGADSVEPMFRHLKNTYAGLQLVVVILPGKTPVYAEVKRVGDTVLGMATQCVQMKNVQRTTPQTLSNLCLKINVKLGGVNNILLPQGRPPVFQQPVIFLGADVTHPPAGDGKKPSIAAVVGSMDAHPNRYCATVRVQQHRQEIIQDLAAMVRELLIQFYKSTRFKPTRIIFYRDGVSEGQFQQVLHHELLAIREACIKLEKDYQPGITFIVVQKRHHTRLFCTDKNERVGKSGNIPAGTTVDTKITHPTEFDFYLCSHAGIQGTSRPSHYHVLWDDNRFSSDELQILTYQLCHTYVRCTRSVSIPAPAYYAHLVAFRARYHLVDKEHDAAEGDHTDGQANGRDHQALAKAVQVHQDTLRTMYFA
Procedure, shortened: as §1
B1 was tested, and the binding signal was 0.623 fold enrichment over input. In the case of B2, the binding signal is reported as 0.643 fold enrichment over input. In the case of B3, the binding signal is reported as 0.617 fold enrichment over input. For B4, the binding signal was 0.609 fold enrichment over input. For B5, the binding signal was 0.606 fold enrichment over input. B6 was tested, and the binding signal was 0.582 fold enrichment over input. With B7 the binding signal was 0.675 fold enrichment over input. B8 was tested, and the binding signal was 0.695 fold enrichment over input. With B9 the binding signal was 0.558 fold enrichment over input. In the case of B10, the binding signal is reported as 0.556 fold enrichment over input. In the case of B11, the binding signal is reported as 0.615 fold enrichment over input.

The binders below were run against AGO2 F182del (Homo sapiens, UniProt Q9UKV8 1-859, S387D;S824A;S828D;S831D;S834A;del182-182) in the same assay as above. Details: protein: recombinant; tags: His6 (N-terminal, pFastBac HTA).
Chain of AGO2 F182del (Q9UKV8 other isoform, or with tags, fused parts or gaps S387D;S824A;S828D;S831D;S834A;del182-182): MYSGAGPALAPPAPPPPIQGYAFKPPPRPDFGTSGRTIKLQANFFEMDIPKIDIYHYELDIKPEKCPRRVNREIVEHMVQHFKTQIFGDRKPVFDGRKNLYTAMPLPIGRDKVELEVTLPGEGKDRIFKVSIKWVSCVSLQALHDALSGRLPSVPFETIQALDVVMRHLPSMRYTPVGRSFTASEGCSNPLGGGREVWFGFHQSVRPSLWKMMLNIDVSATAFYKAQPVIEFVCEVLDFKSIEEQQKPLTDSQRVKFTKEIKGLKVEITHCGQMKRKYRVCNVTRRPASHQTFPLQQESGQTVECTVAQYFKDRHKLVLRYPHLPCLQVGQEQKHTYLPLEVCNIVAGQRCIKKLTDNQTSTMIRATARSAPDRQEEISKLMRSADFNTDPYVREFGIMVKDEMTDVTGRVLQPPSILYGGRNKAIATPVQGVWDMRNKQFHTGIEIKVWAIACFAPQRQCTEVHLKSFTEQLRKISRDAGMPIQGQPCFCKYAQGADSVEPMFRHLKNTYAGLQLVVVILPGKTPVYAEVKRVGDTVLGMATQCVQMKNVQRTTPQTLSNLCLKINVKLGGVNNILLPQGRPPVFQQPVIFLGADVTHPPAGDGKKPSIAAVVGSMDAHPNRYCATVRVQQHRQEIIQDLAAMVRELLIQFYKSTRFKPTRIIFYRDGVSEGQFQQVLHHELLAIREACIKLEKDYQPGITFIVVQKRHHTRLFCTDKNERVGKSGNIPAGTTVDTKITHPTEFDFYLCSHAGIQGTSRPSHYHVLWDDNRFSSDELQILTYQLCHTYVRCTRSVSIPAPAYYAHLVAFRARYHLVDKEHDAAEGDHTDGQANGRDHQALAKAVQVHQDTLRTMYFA
Procedure, shortened: as §1
With B2 the binding signal was 0.123 fold enrichment over input. B9 was tested, and the binding signal was 0.942 fold enrichment over input. With B10 the binding signal was 0.125 fold enrichment over input. In the case of B11, the binding signal is reported as 0.235 fold enrichment over input.
